Measurements reported in PubChem BioAssay AID504408 (Broad Institute, 2011).
Out of some 300,000 compounds screened, about 5,200 (1.7%) were called active.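 The calls were made as follows: active = mean replicate activation of at least 50% with a set share of replicates each reaching 50%; inconclusive = only one of those two conditions met; inactive = mean below 50% and too few replicates reaching it.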 Only a selection was taken, and actives are over-represented in it overall.

Experiment: HSF-1 activators, primary screen, NIH3T3-HGL cells, MG132 stress, luminescence, single point (AID 504408);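 also: 0% = median of the neutral control wells and 100% = twice that signal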
Conditions: NIH3T3-HGL HSF-1 luciferase reporter, MG132, 8 h; at 9 µM; stronger effect = higher value; 100% = twice DMSO control signal

activation, active:
O=C(c1ccc[nH]c1=S)N1CCN(S(=O)(=O)c2ccc(Br)cc2Cl)CC1 58%, Clc1ccc(-c2csc(-c3ccncc3)n2)cc1 58%, CCN(CC)S(=O)(=O)c1ccc(-c2cn3ccc(C)cc3n2)cc1 58.1%, Cn1c(CN2CCOCC2)nc2cc(NC(=O)c3ccc(Cl)cc3)ccc21 70%, Cc1ccc(-n2c(C)cc(/C=N/Nc3ccc([N+](=O)[O-])cn3)c2C)c(C)c1 57.8%

activation, inactive:
CCOC(=O)c1ccc(NC(=S)N2CCCC2)cc1 17.9%, Cn1cccc1C(=O)NNC(=O)COc1ccc(Br)cc1 1.2%, Cc1nn(C)c(C)c1NS(=O)(=O)c1ccc(OC(F)(F)F)cc1 0.0449%, COc1ccc(Cl)cc1C=CC=NNC(=O)c1ccncc1 5.04%, Brc1cnc2ccccc2c1N1CCCCC1 4.42%, O=C(CSc1ccc(-c2cccs2)nn1)Nc1ccccc1F -2.98%, CCCC(=O)N(CCN1CCOCC1)c1nc2ccc(OCC)cc2s1 5.04%, COC(=O)N/N=C/c1c[n+]([O-])c2ccccc2[n+]1[O-] 0.846%, CCOc1ccc(CCNC(=O)COC(=O)C2CCN(c3ccc(C(F)(F)F)cn3)CC2)cc1OCC 2.31%, CCCCn1c(N)c(N(CCOC)C(=O)c2cccc(S(=O)(=O)N(C)c3ccccc3)c2)c(=O)[nH]c1=O 0.234%, CC(=O)c1ccc(S(=O)(=O)NC2CC(=O)N(c3ccc4c(c3)OCCO4)C2)cc1 (stereo not drawn) 8.08%, CCC(CC)c1nnc(NC(=O)C2=COCCO2)s1 13.8%, Cc1ccc(NC(=O)c2cccs2)cc1S(=O)(=O)N(C)C -11.9%, Cc1ccc(S(=O)(=O)n2cccc2CO)cc1 3.66%, O=S(=O)(c1ccccc1)N1CCC(c2ccccc2)CC1 -26.8%, Cc1ccc(S(=O)(=O)N(C)c2ccc(OCC(=O)OCC(=O)N(CC#N)c3ccccc3)cc2)cc1 7.96%, Cc1ccc(F)c(NC(=O)CCOc2ccccc2C)c1 7.19%, O=C(NC1CCCCCC1)c1cccnc1Sc1ccc(Cl)cc1 -8.73%
